The source of these data is PubChem BioAssay (NCI).

Common to all, as to assay: NCI-60 one-dose screen, 48 h (100 = growth as untreated, 0 = no growth, -100 = all killed)
Common to all, as to details: 10 µM unless noted

In assay [1] the test system is SR leukemia.
Assay [2] concerns RPMI-8226 leukemia.
The subject of assay [3] is OVCAR-8 ovarian.
For assay [4], the system named is OVCAR-5 ovarian.
For assay [5], the system named is SK-OV-3 ovarian.
Assay [6] deals with IGROV1 ovarian.
The subject of assay [7] is OVCAR-3 ovarian.
Assay [8] concerns HS 578T breast.
For assay [9], the system named is NCI/ADR-RES ovarian.
For assay [10], the system named is T-47D breast.
Assay [11] relates to BT-549 breast.
In assay [12] the test system is MDA-MB-435 melanoma.
Assay [13] concerns SW-620 colon.
In assay [14] the test system is MCF7 breast.
Assay [15] relates to HCT-116 colon.
The subject of assay [16] is HCC-2998 colon.
In assay [17] the test system is KM12 colon.
The test system of assay [18] is OVCAR-4 ovarian.

Each structure is given as a SMILES string. This is part of a sample that, as a whole, favours compounds with a hit. Of some 83,000 tested, about 20% had one in any assay.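 Percent growth is the endpoint: 0 to 100 indicates growth inhibition (40 means 60% inhibition), 0 means no net growth, and negative values indicate cell death.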 Values without a mark were called inactive. Activity calls are given as the source filed them. How the source made its calls: active means growth percent below 10; inactive means the rest.

`COc1c(Cl)cc(Cl)cc1Cl`: the growth in assay [1] is 101%; in assay [2], 118%; in assay [3], 112%; in assay [4], 121%; in assay [5] it was 107%; in assay [6] it was 97.4%. Further, the growth in assay [7] was 109%; in [8] it was 87.8%; in [9] it was 112%; in [10] it was 104%; in assay [11], 120%; in assay [12], 115%. For the same molecule, the growth in [13] was 91.8%; in assay [14], 111%; in assay [15] it was 109%; in assay [16], 118%; in assay [17] it was 109%.
Consider `CN(C)CCCC(=O)Nc1ccc(Cn2nnc3c2C(=O)c2nnn(Cc4ccc(NC(=O)CCCN(C)C)cc4)c2C3=O)cc1`, for which the growth was 74.7% in [1]; 76.1% in assay [2]; 86.6% in assay [3]; 115% in assay [4]; -98.6% (active) in [18]; 57.3% in [6]. Further, the growth is 4.3% (active) in [7]; 112% in [8]; 108% in assay [9]; -5.44% (active) in assay [10]; 80.5% in assay [11]; -83.7% (active) in assay [12]. In addition, the growth in [13] was 52.3%; in assay [14] it was -40% (active); in assay [15] it was 6.95% (active); in assay [16] it was 59.3%; in assay [17], 81.4%.
In the case of `N=S(=O)(NC(=O)c1ccc(Cl)cc1Cl)c1ccc(Br)s1` (centres undefined), the growth in assay [1] is 75%; in assay [2], 86.5%; in assay [3] it was 90.9%; in assay [4], 119%; in assay [6], -1.49% (active); in assay [7], 105%. For the same molecule, the growth in [8] is 87.3%; in [9], 91.3%; in [10], 103%; in assay [11], 99.5%; in [12] it was 96.2%; in [13], 80.9%. The growth in assay [14] is 91.5%; in [15], 80.6%; in assay [16], 102%; in assay [17], 88.5%.
With `CCOC(=O)c1cnc2cc(Cl)c(F)cc2c1Nc1cccc(NS(C)(=O)=O)c1`, the growth in assay [1] is 112%; in assay [2], 105%; in assay [3], 102%; in [4] it was 93.2%; in assay [18] it was 95.5%; in [6] it was 91%. The growth in [8] was 93.7%; in assay [9], 81%; in assay [10], 93.5%; in assay [11], 105%; in assay [12], 104%; in assay [13], 94.1%. Besides, the growth in assay [14] was 92.5%; in assay [15], 86.5%; in assay [16], 98.4%; in assay [17] it was 93.8%.
As for `COc1ccc(CN(c2ccc(C)cc2)C2OC(=O)c3ccccc32)cc1OC` (centres undefined), the growth was 83.8% in [1]; 108% in assay [3]; 89.7% in [4]; 103% in [18]; 118% in [5]; 116% in [6]. Also, the growth in assay [7] is 113%; in [8], 102%; in assay [9] it was 96.3%; in [10], 95.2%; in assay [11], 106%; in assay [12] it was 100%. Moreover, the growth in assay [13] is 99.2%; in assay [14], 92.5%; in assay [15], 105%; in [16], 102%.
As for `Cc1ccn2c(-c3csc(Nc4cccc(O)c4)n3)c(C)nc2c1`, the growth in assay [1] is -24.8% (active); in assay [2], -4.74% (active); in [3], 40.1%; in assay [4] it was 38.5%; in assay [18], 36.7%; in assay [6] it was 14.1%. Besides, the growth in assay [7] is -14% (active); in assay [8], 19.2%; in assay [9] it was 14.4%; in [10] it was 34%; in [11], 25%; in assay [12] it was -34.6% (active). Besides, the growth in [13] was 33.4%; in assay [14] it was 6.08% (active); in assay [15], 27.6%; in assay [17] it was 29.9%.
As for `CCCCCCCCCCCCN1CCCC(C)C1` (centres undefined), the growth is -13.9% (active) in assay [1]; 64.1% in assay [2]; 88.2% in [4]; 68% in assay [18]; 88.3% in [5]; 82.4% in assay [6]. Besides, the growth in assay [7] was 93.3%; in assay [8], 99.8%; in [9], 88.2%; in assay [10], 74.6%; in assay [11], 78.1%; in assay [12], 95.9%. For the same molecule, the growth in assay [13] was 87.7%; in assay [14], 68.6%; in [15] it was 60.7%; in [16] it was 86.9%; in assay [17], 60.7%.
Regarding `O=C1c2c[n+](Cc3ccccc3)ccc2-c2nc3ccccc3c3ccnc1c23`, the growth in [1] is -8.84% (active); in assay [2], -25.2% (active); in [4], -11% (active); in assay [18], -38.7% (active); in [5] it was -13% (active); in assay [6], -46.1% (active). Also, the growth in [7] was -66.8% (active); in [8] it was -18.8% (active); in assay [9] it was 75.9%; in assay [10], -48.4% (active); in assay [11] it was -30.7% (active); in assay [12] it was -81.8% (active). For the same molecule, the growth in [13] was -12.9% (active); in assay [14], -42.3% (active); in assay [15], -31.5% (active); in [16], -53% (active); in [17], 2.73% (active).
Consider `CCN(CC)c1ccc(CNc2cc(C)nc3ccc(OC)cc23)cc1`, for which the growth is -22.2% (active) in assay [1]; -33.7% (active) in assay [2]; 81.4% in assay [3]; 96.3% in [4]; 71.9% in assay [18]; 51.6% in [7]. The growth is 33.9% in [9]; 80% in assay [10]; 79.6% in assay [11]; -16.5% (active) in [12]; -74.6% (active) in assay [13]; 76.7% in [14]. In addition, the growth in [15] is 54.8%; in assay [16], -92.6% (active); in assay [17] it was 28.4%.
`COc1ncc(-c2ccc3ncnc(Nc4cccc(Cl)c4)c3c2)cc1NS(C)(=O)=O`: the growth in [1] is 50.6%; in assay [2] it was 22.8%; in assay [3], 45.5%; in assay [18] it was 70.7%; in assay [5], -11.2% (active); in assay [6], -45.5% (active). Besides, the growth in assay [7] is 26.9%; in assay [8] it was 16.2%; in assay [9] it was 51%; in assay [10] it was -6.68% (active); in assay [11], 25.3%; in assay [12], 41.9%. In addition, the growth was 50.2% in [13]; 7.7% (active) in [14]; 47% in assay [15]; 56.8% in [16]; 55.3% in assay [17].
